From PubChem BioAssay (NCATS)
Unmarked numbers belong to inactive results. Results filed as inconclusive are left out. Where a call stands in place of a potency, no number is given. Activity calls are given as the source filed them. Unless noted, calls come from the whole dose curve; as a rule, active = well fitted curve in the direction sought with a large enough effect; inconclusive = small, poorly fitted or top-dose-only effect, or another doubt; inactive = no such curve, though single readings can be large; an effect the other way counts as inactive or inconclusive.

Tests used:
[1] = target: Rap guanine nucleotide exchange factor 3 (Homo sapiens) (UniProt O95398); assay: Counterscreen qHTS for antagonist of cAMP-regulated guanine nucleotide exchange factor 3 (EPAC1) (AID 1645888);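 note: fluorescence loss as bound BODIPY-GDP is released from Rap1B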
Sequence of Rap guanine nucleotide exchange factor 3 (Homo sapiens) (O95398 whole entry, looked up): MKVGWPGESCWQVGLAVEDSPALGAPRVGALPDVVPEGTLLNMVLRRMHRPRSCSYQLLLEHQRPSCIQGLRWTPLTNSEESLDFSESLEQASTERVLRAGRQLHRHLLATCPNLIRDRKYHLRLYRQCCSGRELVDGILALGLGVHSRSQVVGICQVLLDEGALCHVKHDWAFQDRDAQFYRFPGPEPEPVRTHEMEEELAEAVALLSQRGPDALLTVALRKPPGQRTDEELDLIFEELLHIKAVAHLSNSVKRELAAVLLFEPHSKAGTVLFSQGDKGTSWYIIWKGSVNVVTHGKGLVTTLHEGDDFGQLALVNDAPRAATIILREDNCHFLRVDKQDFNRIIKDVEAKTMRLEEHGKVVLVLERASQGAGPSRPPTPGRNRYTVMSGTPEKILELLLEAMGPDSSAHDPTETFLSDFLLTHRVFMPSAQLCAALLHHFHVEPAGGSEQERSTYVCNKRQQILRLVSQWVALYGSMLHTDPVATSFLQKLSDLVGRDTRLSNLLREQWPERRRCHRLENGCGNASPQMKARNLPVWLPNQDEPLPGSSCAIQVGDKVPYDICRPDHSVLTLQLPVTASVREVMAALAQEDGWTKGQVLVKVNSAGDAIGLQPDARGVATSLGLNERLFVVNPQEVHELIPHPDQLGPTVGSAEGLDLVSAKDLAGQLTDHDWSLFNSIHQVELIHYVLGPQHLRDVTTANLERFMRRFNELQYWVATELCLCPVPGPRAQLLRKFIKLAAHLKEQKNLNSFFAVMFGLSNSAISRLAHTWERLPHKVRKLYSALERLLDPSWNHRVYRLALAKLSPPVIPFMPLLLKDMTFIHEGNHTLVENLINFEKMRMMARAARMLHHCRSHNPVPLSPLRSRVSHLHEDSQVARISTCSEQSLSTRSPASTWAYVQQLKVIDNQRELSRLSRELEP
Summary of the method: (§1)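 Measured: fluorescence of BODIPY-GDP bound to Rap1B, which falls as exchange proceeds. Conditions include 50 uM competing GDP, 5 and 30 min reads, and a later cAMP challenge for antagonist detection.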

[2] = target: Rap guanine nucleotide exchange factor 3 (Homo sapiens) (UniProt O95398); assay: Counterscreen qHTS for agonist of cAMP-regulated guanine nucleotide exchange factor 3 (EPAC1) (AID 1645889); note: nearly all actives have a fitted effect of over 40% in size
Summary of the method: as §1

[3] = HepG2 viability counterscreen (readout 2: ATP content) against the NCATS DSHEA and TCM libraries (AID 1794840);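 note: HepG2 cells exposed to substances for about 24 h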
Summary of the method: (§2)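 Cytotoxicity was assessed in HepG2 cells plated at 1,000 cells/well and exposed for about 24 hours to a concentration series. Protease activity and ATP content were measured sequentially in each well.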

[4] = HepG2 viability counterscreen (readout 1: protease activity) against the NCATS DSHEA and TCM libraries (AID 1794841);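 note: cells exposed to compounds for about 24 h before the protease read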
Summary of the method: as §2

[5] = target: Cytochrome P450 2D6 (Homo sapiens) (UniProt P10635); assay: qHTS for inhibitors of CYP2D6 against the NCATS DSHEA and TCM libraries (AID 1919972)
Sequence of Cytochrome P450 2D6 (Homo sapiens) (P10635 whole entry, looked up): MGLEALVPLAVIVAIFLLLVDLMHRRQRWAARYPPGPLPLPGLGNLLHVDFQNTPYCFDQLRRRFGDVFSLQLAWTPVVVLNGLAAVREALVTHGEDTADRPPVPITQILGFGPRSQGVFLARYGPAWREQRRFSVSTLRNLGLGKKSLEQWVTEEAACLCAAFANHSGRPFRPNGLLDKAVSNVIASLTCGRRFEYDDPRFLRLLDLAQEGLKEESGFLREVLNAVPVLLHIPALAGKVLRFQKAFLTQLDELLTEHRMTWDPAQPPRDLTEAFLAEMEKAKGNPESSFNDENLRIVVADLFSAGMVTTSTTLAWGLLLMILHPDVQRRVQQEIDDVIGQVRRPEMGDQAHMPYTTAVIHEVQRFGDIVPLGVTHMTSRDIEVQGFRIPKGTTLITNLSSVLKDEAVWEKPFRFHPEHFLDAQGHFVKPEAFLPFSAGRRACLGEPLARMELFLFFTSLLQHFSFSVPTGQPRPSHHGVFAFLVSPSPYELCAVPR
Summary of the method: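 Steps: enzyme plus luciferin substrate dispensed; test substances pinned; 15 min RT; 1x NADPH regenerating solution added, 30–45 min RT protected from light; detection reagent, 30 min RT; luminescence measured. Minus-enzyme wells as background.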

[6] = KB-3-1 P-gp reporter qHTS against the NCATS DSHEA and TCM libraries (AID 1919975)
Summary of the method: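 72 h exposure of KB-3-1 cells (DMEM, 10% FBS) to DSHEA/TCM samples, concentration-response; cell viability measured as CellTiter-Glo luminescence after 30 min at room temperature.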

[7] = target: Cytochrome P450 1A2 (Homo sapiens) (UniProt P05177); assay: qHTS for inhibitors of CYPIA2 against the NCATS DSHEA and TCM libraries (AID 1919976);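 note: light from luciferin formed by CYP1A2 from a pro-luciferin substrate; series mostly up to about 37 µM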
Sequence of Cytochrome P450 1A2 (Homo sapiens) (P05177 whole entry, looked up): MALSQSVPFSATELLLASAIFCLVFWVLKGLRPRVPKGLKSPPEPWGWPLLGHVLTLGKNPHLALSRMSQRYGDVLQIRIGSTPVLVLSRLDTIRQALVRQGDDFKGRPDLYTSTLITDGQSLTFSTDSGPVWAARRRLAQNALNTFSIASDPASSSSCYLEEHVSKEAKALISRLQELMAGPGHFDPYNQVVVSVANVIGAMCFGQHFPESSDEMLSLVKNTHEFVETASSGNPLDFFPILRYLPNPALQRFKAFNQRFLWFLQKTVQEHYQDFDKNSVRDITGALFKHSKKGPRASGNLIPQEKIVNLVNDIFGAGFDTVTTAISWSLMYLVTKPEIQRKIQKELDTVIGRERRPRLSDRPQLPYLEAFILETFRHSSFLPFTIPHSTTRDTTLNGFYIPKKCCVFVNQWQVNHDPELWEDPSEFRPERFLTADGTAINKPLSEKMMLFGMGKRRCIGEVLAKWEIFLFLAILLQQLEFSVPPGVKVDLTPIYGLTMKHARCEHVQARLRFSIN
Summary of the method: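 In this quantitative HTS, inhibition of recombinant human CYP1A2 was measured as loss of luciferin-derived luminescence. Turnover ran 30-45 min at RT after NADPH regeneration solution was added.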

[8] = qHTS Counterscreen for compound interference against the NCATS DSHEA and TCM libraries (AID 1919978); conditions: firefly luciferase detection reagent interference, luminescence
Summary of the method: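 Read-out is luminescence after 30 min at RT with luciferin detection reagent. Before that, compounds (19.5 nM to 39.8 uM final) sat 15 min at RT with 1 uM D-luciferin or 100 mM potassium phosphate buffer. PTC124 served as intraplate control.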

[9] = Dual reporter qHTS for agonist of Pregnane X Receptor (hPXR) against the NCATS DSHEA and TCM libraries: Fluorescence readout (AID 1920058)
Summary of the method: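 Measures viability of the PXR reporter HepG2 line by protease-substrate fluorescence (405/540 nm), taken 1 h after CellTiter-Fluor addition. Substances are tested as concentration series over a ~24 h exposure, with rifampicin as agonist control.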

[10] = target: Nuclear receptor subfamily 1 group I member 2 (Homo sapiens) (UniProt O75469); assay: Dual reporter qHTS for agonist of Pregnane X Receptor (hPXR) against the NCATS DSHEA and TCM libraries: Luminescence readout (AID 1920059)
Sequence of Nuclear receptor subfamily 1 group I member 2 (Homo sapiens) (O75469 whole entry, looked up): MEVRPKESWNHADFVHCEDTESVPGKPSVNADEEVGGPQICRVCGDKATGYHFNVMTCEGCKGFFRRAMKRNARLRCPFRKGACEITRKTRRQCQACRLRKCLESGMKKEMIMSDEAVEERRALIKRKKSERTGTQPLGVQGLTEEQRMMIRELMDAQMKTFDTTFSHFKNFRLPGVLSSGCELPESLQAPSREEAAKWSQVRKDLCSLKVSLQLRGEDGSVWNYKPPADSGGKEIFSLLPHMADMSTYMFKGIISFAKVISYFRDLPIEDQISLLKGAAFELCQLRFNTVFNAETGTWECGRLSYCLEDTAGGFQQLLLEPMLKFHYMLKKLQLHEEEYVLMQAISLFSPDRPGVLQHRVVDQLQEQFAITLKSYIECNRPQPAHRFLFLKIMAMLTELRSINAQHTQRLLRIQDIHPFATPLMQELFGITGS
Summary of the method: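 hPXR-LucHepG2 cells in phenol red-free DMEM with 5% charcoal-stripped FBS, 2000 cells/well, attached 5 h, then exposed 24 h at 37C to compounds; rifampicin as positive agonist control (2.8 nM–92 uM). Luciferase luminescence read.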

[11] = target: Nuclear receptor subfamily 1 group I member 2 (Homo sapiens) (UniProt O75469); assay: Dual reporter qHTS for antagonist of Pregnane X Receptor (hPXR) against the NCATS DSHEA and TCM libraries: Luminescence Readout (AID 1920060);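 note: HepG2 cells carrying hPXR luciferase reporter stimulated with rifampicin at 2 µM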
Summary of the method: (§3)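 hPXR-Luc HepG2 cells exposed 24 h at 37 C to compounds with 2 uM rifampicin in antagonist mode; luciferase luminescence measured by ONE-Glo, with CellTiter-Fluor viability read beforehand.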

[12] = Dual reporter qHTS for antagonist of Pregnane X Receptor (hPXR) against the NCATS DSHEA and TCM libraries: Fluorescence Readout (AID 1920061)
Summary of the method: as §3

[13] = target: Thioredoxin reductase 1, cytoplasmic (Rattus norvegicus) (UniProt O89049); assay: qHTS Assay for Substrates of Mammalian Selenoprotein Thioredoxin Reductase 1 (TrxR1) (AID 488772);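 note: NADPH fluorescence in the first read after selenite addition and not the 8 min delta; series mostly up to about 57 µM; a drop in NADPH fluorescence below the no-compound background marks a TrxR1 substrate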
Summary of the method: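 Quantitative HTS in Tris-HCl buffer at pH 7.5 with EDTA and Tween-20, using rat TrxR1, 400 uM NADPH and 400 uM selenite (final). A fall in initial NADPH fluorescence relative to background marked substrate behaviour.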

[14] = target: Glutaminase kidney isoform, mitochondrial (Homo sapiens) (UniProt O94925); assay: qHTS for Inhibitors of Glutaminase (GLS): LOPAC Validation (AID 624146);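 note: glutamate product detected by oxidase and peroxidase coupled Amplex red fluorescence gain; series mostly up to about 46 µM; nearly all actives have a fitted effect of over 60% in size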
Sequence of Glutaminase kidney isoform, mitochondrial (Homo sapiens) (O94925 whole entry, looked up, canonical isoform): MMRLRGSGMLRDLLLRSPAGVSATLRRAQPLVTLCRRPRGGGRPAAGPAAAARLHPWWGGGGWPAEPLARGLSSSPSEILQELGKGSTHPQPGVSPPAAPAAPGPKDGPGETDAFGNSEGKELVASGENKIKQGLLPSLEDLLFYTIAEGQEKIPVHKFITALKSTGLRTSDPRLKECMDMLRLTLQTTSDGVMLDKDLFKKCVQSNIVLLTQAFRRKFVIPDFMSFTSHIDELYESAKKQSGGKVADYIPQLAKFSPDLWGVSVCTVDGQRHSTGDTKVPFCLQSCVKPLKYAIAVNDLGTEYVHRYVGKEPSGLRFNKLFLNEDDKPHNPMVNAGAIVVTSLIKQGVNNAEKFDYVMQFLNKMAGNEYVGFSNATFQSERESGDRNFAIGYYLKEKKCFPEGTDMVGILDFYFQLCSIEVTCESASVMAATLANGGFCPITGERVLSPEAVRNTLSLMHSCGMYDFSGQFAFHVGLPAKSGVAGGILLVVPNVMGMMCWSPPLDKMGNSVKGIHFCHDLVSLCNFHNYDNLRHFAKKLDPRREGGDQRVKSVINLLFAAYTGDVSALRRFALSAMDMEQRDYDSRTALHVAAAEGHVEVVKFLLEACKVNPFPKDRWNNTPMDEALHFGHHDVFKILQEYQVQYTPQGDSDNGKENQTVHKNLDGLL
Summary of the method: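 Two-point fluorescence kinetic (t0, 30 min RT) for hKGA; glutamate detected via glutamate oxidase–HRP–Amplex Red. Substrate: 1 mM L-glutamine solution; buffer 45 mM KH2PO4, pH 8.2.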

[15] = qHTS of Trypanosoma Brucei Inhibitors: LOPAC Validation (AID 624147)
Summary of the method: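 Activity of T. brucei pyruvate kinase was followed by Kinase-Glo Plus luminescence after the enzyme reacted 45 min at room temperature with 130 uM ADP (final) and substrate. Test compounds were added before ADP at multiple concentrations.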

[16] = qHTS Assay for Identification of Small Molecule Antagonists for NFkB Signaling Pathway (AID 895; active = well fitted inhibition curve with a large enough effect in the signal ratio, with a control signal flat, not every such curve was filed as active; the % refers to the signal ratio; note: potency is the fitted concentration of half-maximal effect)
Summary of the method: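 NFkB-bla ME-180 cervical carcinoma cells with beta-lactamase reporter under NFkB response element; compounds added, then TNF alpha at 10 pM final (EC50), 5 h at 37 C. LiveBLAzer substrate 2 h, room temperature; emission 460/530 nm at 405 nm excitation.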

[17] = target: ATPase family AAA domain-containing protein 5 (Homo sapiens) (UniProt Q96QE3); assay: Validation screen for small molecules that inhibit ELG1-dependent DNA repair in human embryonic kidney (HEK293T) cells expressing luciferase-tagged ELG1 (AID 493107); note: potency is the fitted concentration of half-maximal effect; nearly all actives have a fitted effect of over 70% in size
Sequence of ATPase family AAA domain-containing protein 5 (Homo sapiens) (Q96QE3 whole entry, looked up, the tested form may be a part): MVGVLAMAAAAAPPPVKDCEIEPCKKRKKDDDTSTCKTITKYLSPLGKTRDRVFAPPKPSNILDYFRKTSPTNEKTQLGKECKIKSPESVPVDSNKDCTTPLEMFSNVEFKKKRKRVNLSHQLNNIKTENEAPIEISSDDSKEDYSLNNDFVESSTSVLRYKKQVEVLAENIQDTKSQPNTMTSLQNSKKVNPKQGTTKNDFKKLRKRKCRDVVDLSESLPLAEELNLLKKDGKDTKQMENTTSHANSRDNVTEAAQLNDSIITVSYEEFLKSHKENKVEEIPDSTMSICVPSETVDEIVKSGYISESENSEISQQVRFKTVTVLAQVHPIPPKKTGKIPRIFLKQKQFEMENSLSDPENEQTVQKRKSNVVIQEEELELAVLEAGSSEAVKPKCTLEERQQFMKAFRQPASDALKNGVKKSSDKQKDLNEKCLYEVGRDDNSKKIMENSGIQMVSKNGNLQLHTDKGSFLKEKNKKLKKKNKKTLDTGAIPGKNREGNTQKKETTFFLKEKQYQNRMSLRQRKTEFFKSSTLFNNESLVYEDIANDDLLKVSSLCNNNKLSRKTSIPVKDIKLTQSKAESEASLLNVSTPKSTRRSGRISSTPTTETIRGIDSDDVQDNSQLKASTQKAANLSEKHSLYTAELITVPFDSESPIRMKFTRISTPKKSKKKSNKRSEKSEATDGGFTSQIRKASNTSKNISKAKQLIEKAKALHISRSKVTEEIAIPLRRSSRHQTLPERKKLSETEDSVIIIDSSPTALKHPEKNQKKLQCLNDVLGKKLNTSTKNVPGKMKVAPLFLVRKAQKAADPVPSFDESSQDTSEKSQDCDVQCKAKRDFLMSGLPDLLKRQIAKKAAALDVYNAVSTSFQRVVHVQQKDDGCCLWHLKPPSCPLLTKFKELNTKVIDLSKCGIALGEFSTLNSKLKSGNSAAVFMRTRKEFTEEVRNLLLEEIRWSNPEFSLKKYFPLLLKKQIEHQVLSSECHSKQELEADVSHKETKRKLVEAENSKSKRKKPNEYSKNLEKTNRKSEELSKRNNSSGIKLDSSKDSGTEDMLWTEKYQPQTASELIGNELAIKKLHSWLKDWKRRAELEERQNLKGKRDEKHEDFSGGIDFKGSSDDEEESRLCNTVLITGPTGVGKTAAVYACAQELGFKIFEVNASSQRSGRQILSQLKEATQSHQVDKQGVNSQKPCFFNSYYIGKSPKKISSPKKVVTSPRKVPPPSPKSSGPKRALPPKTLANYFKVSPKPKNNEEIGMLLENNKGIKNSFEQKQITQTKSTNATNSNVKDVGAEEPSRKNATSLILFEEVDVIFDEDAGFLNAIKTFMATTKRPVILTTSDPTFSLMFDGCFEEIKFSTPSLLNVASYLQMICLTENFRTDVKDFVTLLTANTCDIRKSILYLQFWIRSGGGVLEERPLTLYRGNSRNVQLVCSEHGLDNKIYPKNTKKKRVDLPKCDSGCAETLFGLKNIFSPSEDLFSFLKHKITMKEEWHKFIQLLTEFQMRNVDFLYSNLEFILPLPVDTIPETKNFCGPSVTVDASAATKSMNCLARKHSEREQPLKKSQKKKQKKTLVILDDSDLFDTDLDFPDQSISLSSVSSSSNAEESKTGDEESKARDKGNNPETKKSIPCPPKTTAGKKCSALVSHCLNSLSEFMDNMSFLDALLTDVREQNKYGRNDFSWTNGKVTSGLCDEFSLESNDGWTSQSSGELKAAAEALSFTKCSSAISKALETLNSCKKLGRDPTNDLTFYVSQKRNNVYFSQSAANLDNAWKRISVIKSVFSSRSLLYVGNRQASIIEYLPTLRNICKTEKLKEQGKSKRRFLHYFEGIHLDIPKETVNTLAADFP
Summary of the method: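 Quantitative HTS in HEK293T cells carrying luciferase-tagged ELG1, stimulated with 5-fluorouridine alongside compound for 16 hr. Loss of luciferase signal marks inhibition of ELG1 response.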

[18] = qHTS for Inhibitors of ATXN expression: Validation (AID 588378); note: potency is the fitted concentration of half-maximal effect; nearly all actives have a fitted effect of over 75% in size
Summary of the method: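 Validation of ATXN2 expression inhibitors uses a cell-based luciferase fusion reporter in HEK293 cells, with 24 h compound exposure and paired viability (fluorescence) and reporter (luminescence) end-point reads.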

[19] = High Content Imaging Cell-Based qHTS for Inhibitors of the mTORC1 Signaling Pathway in MEF Cells (AID 2667); note: potency is the fitted concentration of half-maximal effect
Summary of the method: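 MEF (Tsc2-/-, p53-/-, WT Tsc2 re-expressed); cpd 24 h, 37 °C; PFA fix; Alexa-488 anti-p-rpS6 Ser235/236, PI, Hoechst; IN Cell imaging; Hoechst/Alexa-488 intensity ratio; % active cells, thresholds set from rapamycin and DMSO wells.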

[20] = qHTS for compounds that reverse cellular toxicity of Amyloid beta (A-beta) peptide in yeast: LOPAC Validation Assay (AID 720559)
Summary of the method: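 Activity is expressed relative to DMSO and an equimolar ferric chloride/clioquinol mix. Compounds were pinned into medium with A-beta-expressing yeast, grown 48 hr at 30 C, then read by absorbance at 600 nm.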

With CC(C)COC(=O)c1ccccc1C(=O)OCC(C)C the outcome [1] was “inactive” and the outcome [2] was “inactive”.
In the case of C=C(C)[C@@H]1CC=C(C=O)CC1, the outcome [3] is reported as “inactive”, the outcome [4] is reported as “inactive” and the outcome [5] is reported as “inactive”. The outcome [6] was “inactive”, the Potency [7] was “inactive” and the max response [8] was -1.03%. For the same molecule, the outcome [9] was “inactive”, the outcome [10] was “inactive” and the outcome [11] was “inactive”. For the same molecule, the outcome [12] was “inactive”.
In the case of Nc1nc2[nH]c(=O)cnc2c(=O)[nH]1, the outcome [13] is reported as “inactive”.
For COc1cc([C@@H]2c3cc4c(cc3[C@H](O)C3COC(=O)[C@@H]32)OCO4)cc(OC)c1OC (stereo not given in full), the outcome [14] was “inactive” and the outcome [15] was “inactive”.
With Brc1c(Br)c(Br)c2n[nH]nc2c1Br the Potency [16] was 5.01 µM (active), the Potency [17] was 25.9 µM (active) and the Potency [18] was 28.2 µM (active).
In the case of O=c1oc(Cl)c(Cl)c2ccccc12, the Potency [19] is reported as 18.5 µM (active) and the outcome [20] is reported as “inactive”.
